RORg inh: qHTS for inhibitors of ROR gamma transcriptional activity | AID 2551, 2010 | Drosophila S2 Gal4-RORgamma UAS-luciferase reporter, 20 h | Potency, µM (series often up to 53.6 µM), for the others: top-dose activity change, negative = inhibition, actives largely listed as inhibitors | actives 5.4% (n = 310,000) | Nuclear receptor ROR-gamma (Mus musculus), P51450; also: % is scaled to controls: 0 for no effect and ±100 for the full control effect; nearly all actives have a fitted effect of over 60% in size
Target sequence (P51450 whole entry, looked up, the tested form may be a part): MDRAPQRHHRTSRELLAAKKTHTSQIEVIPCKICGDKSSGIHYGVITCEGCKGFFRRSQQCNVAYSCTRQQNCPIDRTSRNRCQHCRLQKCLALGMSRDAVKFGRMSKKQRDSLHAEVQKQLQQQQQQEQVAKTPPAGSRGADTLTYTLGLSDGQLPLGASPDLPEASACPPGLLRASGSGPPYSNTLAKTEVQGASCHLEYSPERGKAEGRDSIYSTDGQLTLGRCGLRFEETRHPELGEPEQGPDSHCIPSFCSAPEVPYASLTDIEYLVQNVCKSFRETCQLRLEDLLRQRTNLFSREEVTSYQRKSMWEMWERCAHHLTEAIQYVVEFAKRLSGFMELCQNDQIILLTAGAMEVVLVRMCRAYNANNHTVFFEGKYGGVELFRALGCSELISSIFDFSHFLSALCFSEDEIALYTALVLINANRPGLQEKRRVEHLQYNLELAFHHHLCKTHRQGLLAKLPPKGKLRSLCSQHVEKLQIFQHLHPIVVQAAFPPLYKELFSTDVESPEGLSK
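Compounds are pin-transferred onto Drosophila Schneider cells expressing a copper-inducible Gal4–ROR gamma transactivation domain fusion. After 1 hr, copper sulfate is added to 700 uM final; luciferase is read 20 hr later.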
MCF10A rerep: A quantitative high throughput screen for small molecules that induce DNA re-replication in MCF 10a normal breast cells; AID 624296, 2012; MCF 10A DNA re-replication, Hoechst nuclear intensity, 48 h; actives 2.9% (n = 350,000); Potency, µM (top dose mostly 46.1 µM), without a hit: at the highest dose activity, positive = re-replication, most hits filed as activators; also: % of control where 0% means no effect; nearly all actives have a fitted effect of over 50% in size
SW480 rereplic: A quantitative high throughput screen for small molecules that induce DNA re-replication in SW480 colon adenocarcinoma cells; SW480 DNA re-replication, Hoechst DNA content imaging, 48 h; Potency, µM (titrated, usually from 46.1 µM), for the others: at the top dose re-replication activation, usual class: activators; actives 1.8% (n = 340,000); AID 624297, 2012; also: % of control where 0% means no effect; nearly all actives have a fitted effect of over 55% in size
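Quantitative HTS format with DMSO vehicle controls; 48 hr drug incubation at 37 C, then 40 min Hoechst staining and scanning imager measurement at 405 nm excitation.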
KB-3-1 cytotox: qHTS assay for MDR1-selective chemotherapeutics: Primary screen using the parental adenocarcinoma cell KB-3-1 | Potency, µM (top dose mostly 46.1 µM), most hits filed as cytotoxic | KB-3-1 viability, CellTiter-Glo ATP luminescence, 72 h | actives 1.4% (n = 400,000); also: % is scaled to controls: 0 for no effect and ±100 for the full control effect; nearly all actives have a fitted effect of over 60% in size
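72 h, 37 °C compound treatment of KB-3-1 parental cells; CellTiter-Glo added, 10 min, luminescence read. Data corrected against DMSO-only plates and normalized before curve fitting.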
Gal4-VP16 FLuc: VP16 counterscreen qHTS for inhibitors of ROR gamma transcriptional activity | Potency, µM (top dose mostly 53.6 µM), inactives show at the top dose activity, negative = inhibition, actives largely listed as inhibitors | Drosophila S2 Gal4-VP16 UAS-luciferase, luminescence, 20 h | actives 3.5% (n = 310,000);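 also: Gal4-VP16 expression switched on by copper sulfate through the metallothionein promoter; % is scaled to controls: 0 for no effect and ±100 for the full control effect; nearly all actives have a fitted effect of over 50% in size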
KB-V1 cytotox: qHTS assay for MDR1-selective chemotherapeutics: Primary screen using the drug-selected MDR subline cells KB-V1 | KB-V1 MDR cells viability, CellTiter-Glo, 72 h | Potency, µM (titrated, usually from 46.1 µM), actives largely listed as cytotoxic | actives 3.4% (n = 400,000) | AID 1347076, 2019; also: % is scaled to controls: 0 for no effect and ±100 for the full control effect; nearly all actives have a fitted effect of over 60% in size
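Cytotoxicity via CellTiter-Glo luminescence after 72 h compound exposure at 37 degrees C. Cells: drug-selected KB-V1 line, DMEM phenol-red free plus 10% FBS. Compounds tested at multiple concentrations; normalized data fitted to concentration-effect curves.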
The depositor's hits bear a star; [ ] = another dose, or the depositor's remark. Hits are enriched below; roughly 10% of the tested compounds scored in any of these assays. Calls follow the shape of the dose curve; as a rule, active = well fitted curve in the direction sought with a large enough effect; inconclusive = small, poorly fitted or top-dose-only effect, or another doubt; inactive = no such curve, though single readings can be large; an effect the other way counts as inactive or inconclusive. Potency is read from the fitted curve at half-maximal effect.

Screening CC(C)N1CCc2c(sc(NC(=O)c3ccco3)c2C(N)=O)C1 returned RORg inh -13.3%, MCF10A rerep 19.7%, SW480 rereplic 22.9%, KB-3-1 cytotox inactive, Gal4-VP16 FLuc -0.3% and KB-V1 cytotox inactive.
Screening O=C1CC(N2CCCCCC2)C(=O)N1c1ccc2c(c1)OCO2 (stereo not given) returned RORg inh 10µM*, MCF10A rerep 14.6µM*, SW480 rereplic -0.6%, KB-3-1 cytotox inactive, Gal4-VP16 FLuc inconclusive and KB-V1 cytotox inactive.
`Cc1ccc(S(=O)(=O)NNC(=O)C2Cc3c(ccc4ccccc34)O2)cc1` (stereo not given) gave RORg inh 36.9%, MCF10A rerep 6.8%, SW480 rereplic -5.4%, KB-3-1 cytotox inactive, Gal4-VP16 FLuc -23.3% and KB-V1 cytotox inactive.
O=S(=O)(Nc1nccs1)c1ccc(F)cc1 was read as RORg inh 32.6%, MCF10A rerep 2.31µM*, SW480 rereplic 15.8%, KB-3-1 cytotox inactive, Gal4-VP16 FLuc 0.5% and KB-V1 cytotox inactive.
Screening CC1(C)CC(NC(=S)Nc2ccc(S(N)(=O)=O)cc2)CC(C)(C)N1 returned RORg inh -3.5%, MCF10A rerep -16.0%, SW480 rereplic -11.8%, KB-3-1 cytotox inactive, Gal4-VP16 FLuc -5.6% and KB-V1 cytotox inconclusive.
CC(NC(=O)c1nn(C)c(=O)c2ccccc12)c1ccccc1 (stereo not given) was read as RORg inh 26.7%, MCF10A rerep -1.1%, SW480 rereplic -6.6%, KB-3-1 cytotox inactive, Gal4-VP16 FLuc 8.0% and KB-V1 cytotox 20.6µM*.
For Cc1cccn2c(=O)c3cc(C(=O)NC4CCS(=O)(=O)C4)n(Cc4ccccc4)c3nc12 (stereo not given) the results were RORg inh -30.7%, MCF10A rerep 13µM*, SW480 rereplic 2.59µM*, KB-3-1 cytotox inactive, Gal4-VP16 FLuc 0.7% and KB-V1 cytotox inactive.
For CCN(CC)C(=O)C1CCN(S(=O)(=O)c2ccc3oc4ccccc4c3c2)CC1 the results were RORg inh inconclusive, MCF10A rerep 1.5%, SW480 rereplic -6.3%, KB-3-1 cytotox inactive, Gal4-VP16 FLuc inconclusive and KB-V1 cytotox 11.6µM*.
Screening COc1ccc(NC(=O)c2cc3c(s2)-c2c(C)cccc2OC3)cc1Cl returned KB-3-1 cytotox inactive and KB-V1 cytotox inactive.
`Cc1ccc(S(=O)(=O)N2CCN(c3ccnc4cc(Cl)ccc34)CC2)cc1C` gave RORg inh 16.0%, MCF10A rerep 2.2%, SW480 rereplic 0.0%, KB-3-1 cytotox inactive, Gal4-VP16 FLuc inconclusive and KB-V1 cytotox inconclusive.
Screening CC(=O)c1cc(C(=O)Nc2ccc3ccccc3c2)c(C)o1 returned RORg inh -6.6%, MCF10A rerep -5.2%, SW480 rereplic -5.1%, KB-3-1 cytotox inactive, Gal4-VP16 FLuc -16.6% and KB-V1 cytotox inactive.
`COc1ccc(-c2cn3cccc(C)c3n2)cc1F` gave RORg inh -5.2%, MCF10A rerep -0.6%, SW480 rereplic 12.3%, KB-3-1 cytotox inactive, Gal4-VP16 FLuc -14.1% and KB-V1 cytotox inconclusive.
Screening O=C(CCCl)Nc1nnc(SCC(=O)NC2CCCC2)s1 returned RORg inh -37.8%, MCF10A rerep 18.4µM*, SW480 rereplic 8.2µM*, KB-3-1 cytotox inactive, Gal4-VP16 FLuc 2µM* and KB-V1 cytotox inactive.
For CCOc1ccc(-c2cc(NC(=O)Nc3ccccc3Cl)c(C(=O)OC)s2)cc1 the results were KB-3-1 cytotox inactive and KB-V1 cytotox inactive.
`N#CC(c1ccc(Cl)cc1)c1c(Cl)cc(-n2ncc(=O)[nH]c2=O)cc1Cl` (stereo not given) gave RORg inh 13.5%, MCF10A rerep inconclusive, SW480 rereplic -3.1% and Gal4-VP16 FLuc -1.8%.
For CCC1=NN(C(=O)c2cccc([N+](=O)[O-])c2)C(O)(c2ccc(C)cc2)C1 (stereo not given) the results were RORg inh 5.01µM*, MCF10A rerep 1.3%, SW480 rereplic 16.5%, KB-3-1 cytotox inactive, Gal4-VP16 FLuc 5.62µM* and KB-V1 cytotox inactive.
`COc1ccc(NC(=O)O/N=C/c2c(C)nn(C(C)(C)C)c2C)cc1` gave RORg inh 2.51µM*, MCF10A rerep 7.4%, SW480 rereplic -4.5%, KB-3-1 cytotox inactive, Gal4-VP16 FLuc 11.2µM* and KB-V1 cytotox inconclusive.
`O=C(N/N=C/c1c(O)n(-c2ccccc2Cl)c(=O)c2ccccc12)c1cccnc1` gave RORg inh 12.6µM*, MCF10A rerep inconclusive, SW480 rereplic 16.4µM*, KB-3-1 cytotox inactive, Gal4-VP16 FLuc -7.1% and KB-V1 cytotox inconclusive.
For Cc1ccc(CN2C(=O)S/C(=C\c3ccccc3OCC(=O)O)C2=O)cc1 the results were RORg inh 1.6%, MCF10A rerep 2.6%, SW480 rereplic -15.0%, KB-3-1 cytotox inactive, Gal4-VP16 FLuc 9.2% and KB-V1 cytotox inactive.
CCc1nnc(N/N=C/c2ccccc2F)n1N was read as RORg inh 11.2µM*, MCF10A rerep 25.9µM*, SW480 rereplic inconclusive, KB-3-1 cytotox inactive, Gal4-VP16 FLuc -2.3% and KB-V1 cytotox inactive.
Screening Cc1ccc(-c2nn(-c3cccc([N+](=O)[O-])c3)c3c2cnc2ccc(F)cc23)cc1 returned KB-3-1 cytotox inactive and KB-V1 cytotox inactive.
`CCn1c(-c2cc(-c3ccc(C)cc3)nc3ccccc23)n[nH]c1=S` gave RORg inh 1.12µM*, MCF10A rerep -0.8%, SW480 rereplic -5.7%, KB-3-1 cytotox inactive, Gal4-VP16 FLuc -19.4% and KB-V1 cytotox inactive.
Screening Cc1[nH]c2ccccc2c1C(=O)CSc1nc2ccccc2c(=O)n1CCCN1CCOCC1 returned RORg inh -65.6%, MCF10A rerep 14.6µM*, SW480 rereplic 3.6%, KB-3-1 cytotox inactive, Gal4-VP16 FLuc inconclusive and KB-V1 cytotox inactive.
Screening COC(=O)C1(O)CC(C(C)C)=NN1C(=O)c1ccccc1 (stereo not given) returned RORg inh -18.2%, MCF10A rerep -1.8%, SW480 rereplic -1.5%, KB-3-1 cytotox inactive, Gal4-VP16 FLuc 14.2% and KB-V1 cytotox inactive.
For Cc1ccc(Cl)cc1N1CCN(C(=O)c2cc(S(=O)(=O)N3CCCCC3)cn2C)CC1 the results were KB-3-1 cytotox inactive and KB-V1 cytotox inactive.
C=CCNC(=O)c1ccc(C2SCC(=O)N2Cc2ccco2)cc1 (stereo not given) was read as RORg inh 21.8%, MCF10A rerep -8.5%, SW480 rereplic -3.2%, KB-3-1 cytotox inactive, Gal4-VP16 FLuc -21.6%[10 µM] and KB-V1 cytotox inactive.
